Results taken from PubChem BioAssay AID1159580 (chemical genetic matrix, 2015).
The whole screen tested about 5,500 compounds, of which about 2,000 (36%) were called active. Not shown: some 18% with an inconclusive outcome. Rule as the data show it: active = normalized growth mostly below about 0.91 (no sharp cut-off); inconclusive = no clear call, values can overlap the other calls; inactive = mostly above about 0.92. This is one part of the list.

Assay: chemical genetic growth profiling, strain panel (AID 1159580);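 also: tested at 20 µM; growth read once vehicle control cultures reached saturation at 30 °C; 1 = growth at the plate median or of vehicle wells; lower values mean less growth of the strain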
Conditions: growth OD
[1] = S. cerevisiae deletion strains, locus YDL101C, strain DUN1, active compounds read low
[2] = S. cerevisiae deletion strains, locus YHR030C, strain SLT2, active compounds read low

Measured: normalized growth

Cc1ccc(C(=O)NNC(=O)c2ccncc2)c(C)c1
inactive: S. cerevisiae deletion strains, locus YAL013W, strain DEP1, active compounds read low 0.994 | S. cerevisiae deletion strains, locus YBR229C, strain ROT2, active compounds read low 0.993 | S. cerevisiae deletion strains, locus YCL061C, strain MRC1, active compounds read low 1.01 | [1] 1.02 | S. cerevisiae deletion strains, locus YDL134C, strain PPH21, active compounds read low 1 | S. cerevisiae deletion strains, locus YDR150W, strain NUM1, active compounds read low 0.925 | S. cerevisiae deletion strains, locus YEL061C, strain CIN8, active compounds read low 0.993 | S. cerevisiae deletion strains, locus YGR078C, strain PAC10, active compounds read low 1 | S. cerevisiae deletion strains, locus YGR229C, strain SMI1, active compounds read low 1.01 | [2] 1.01 | S. cerevisiae deletion strains, locus YHR087W, strain rtc3, active compounds read low 1 | S. cerevisiae deletion strains, locus YJR043C, strain POL32, active compounds read low 1.01 | S. cerevisiae deletion strains, locus YJR075W, strain HOC1, active compounds read low 1.03 | S. cerevisiae deletion strains, locus YKL190W, strain CNB1, active compounds read low 1.01 | S. cerevisiae deletion strains, locus YLR039C, strain RIC1, active compounds read low 1.03 | S. cerevisiae deletion strains, locus YLR058C, strain SHM2 (second series), active compounds read low 0.994 | S. cerevisiae deletion strains, locus YLR085C, strain ARP6, active compounds read low 0.98 | S. cerevisiae deletion strains, locus YLR262C, strain YPT6, active compounds read low 1.02 | S. cerevisiae deletion strains, locus YML094W, strain GIM5, active compounds read low 0.983 | S. cerevisiae deletion strains, locus YMR219W, strain ESC1, active compounds read low 0.988 | S. cerevisiae deletion strains, locus YMR263W, strain SAP30, active compounds read low 0.965 | S. cerevisiae deletion strains, locus YMR307W, strain GAS1, active compounds read low 1.01 | S. cerevisiae deletion strains, locus YNL153C, strain GIM3, active compounds read low 1.01 | S. cerevisiae deletion strains, locus YNL298W, strain CLA4 (second series), active compounds read low 1.03 | S. cerevisiae deletion strains, locus YNL322C, strain KRE1, active compounds read low 0.991 | S. cerevisiae deletion strains, locus YNR030W, strain Alg12, active compounds read low 1.01 | S. cerevisiae deletion strains, locus YOL006C, strain TOP1, active compounds read low 1.06 | S. cerevisiae deletion strains, locus YPL055C, strain LGE1, active compounds read low 0.934 | S. cerevisiae deletion strains, locus YPL241C, strain CIN2, active compounds read low 0.998 | S. cerevisiae deletion strains, locus YPR135W, strain CTF4, active compounds read low 1.08 | S. cerevisiae strains, strain wild type, active compounds read low 1.01

Cc1ccc(C(=O)Nc2ccc3ccccc3n2)cc1
inactive: S. cerevisiae deletion strains, locus YAR019C, strain CDC15, active compounds read low 0.956 | S. cerevisiae deletion strains, locus YBL105C, strain PKC1, active compounds read low 0.954 | S. cerevisiae deletion strains, locus YBR135W, strain CKS1, active compounds read low 0.958 | S. cerevisiae deletion strains, locus YBR136W, strain MEC1, active compounds read low 0.965 | S. cerevisiae deletion strains, locus YBR160W, strain CDC28, active compounds read low 0.95 | S. cerevisiae deletion strains, locus YDL017W, strain CDC7, active compounds read low 0.964 | S. cerevisiae deletion strains, locus YDL028C, strain MPS1, active compounds read low 0.964 | [1] 0.96 | S. cerevisiae deletion strains, locus YDL108W, strain KIN28, active compounds read low 0.963 | S. cerevisiae deletion strains, locus YDL132W, strain cdc53, active compounds read low 0.96 | S. cerevisiae deletion strains, locus YDL214C, strain PRR2, active compounds read low 0.92 | S. cerevisiae deletion strains, locus YDR052C, strain DBF4, active compounds read low 0.976 | S. cerevisiae deletion strains, locus YDR054C, strain cdc34, active compounds read low 0.94 | S. cerevisiae deletion strains, locus YDR226W, strain ADK1, active compounds read low 0.956 | S. cerevisiae deletion strains, locus YDR477W, strain SNF1, active compounds read low 0.937 | S. cerevisiae deletion strains, locus YER123W, strain YCK3, active compounds read low 0.906 | S. cerevisiae deletion strains, locus YER133W, strain GLC7, active compounds read low 0.929 | S. cerevisiae deletion strains, locus YFL009W, strain cdc4, active compounds read low 0.954 | S. cerevisiae deletion strains, locus YFL029C, strain CAK1, active compounds read low 0.956 | S. cerevisiae deletion strains, locus YFR003C, strain YPI1, active compounds read low 0.961 | S. cerevisiae deletion strains, locus YFR019W, strain FAB1, active compounds read low 0.983 | S. cerevisiae deletion strains, locus YFR028C, strain CDC14, active compounds read low 0.944 | S. cerevisiae deletion strains, locus YGR040W, strain KSS1, active compounds read low 0.925 | S. cerevisiae deletion strains, locus YGR052W, strain FMP48, active compounds read low 0.99 | S. cerevisiae deletion strains, locus YGR092W, strain DBF2, active compounds read low 0.892 | [2] 0.938 | S. cerevisiae deletion strains, locus YHR079C, strain IRE1, active compounds read low 0.933 | S. cerevisiae deletion strains, locus YHR082C, strain KSP1, active compounds read low 0.994 | S. cerevisiae deletion strains, locus YHR205W, strain SCH9, active compounds read low 0.954 | S. cerevisiae deletion strains, locus YIL147C, strain SLN1, active compounds read low 0.963 | S. cerevisiae deletion strains, locus YJL095W, strain BCK1, active compounds read low 0.952 | S. cerevisiae deletion strains, locus YJL128C, strain PBS2, active compounds read low 0.954 | S. cerevisiae deletion strains, locus YJL157C, strain FAR1, active compounds read low 0.917 | S. cerevisiae deletion strains, locus YJR016C, strain ILV3, active compounds read low 0.946 | S. cerevisiae deletion strains, locus YJR066W, strain TOR1 (second series), active compounds read low 0.918 | S. cerevisiae deletion strains, locus YJR066W, strain TOR1, active compounds read low 0.978 | S. cerevisiae deletion strains, locus YKL048C, strain ELM1, active compounds read low 0.948 | S. cerevisiae deletion strains, locus YKL067W, strain YNK1, active compounds read low 0.93 | S. cerevisiae deletion strains, locus YKL101W, strain HSL1, active compounds read low 0.95 | S. cerevisiae deletion strains, locus YKL193C, strain SDS22, active compounds read low 0.957 | S. cerevisiae deletion strains, locus YKL203C, strain TOR2, active compounds read low 0.986 | S. cerevisiae deletion strains, locus YLR133W, strain CKI1, active compounds read low 0.944 | S. cerevisiae deletion strains, locus YLR403W, strain SFP1, active compounds read low 0.934 | S. cerevisiae deletion strains, locus YML070W, strain DAK1, active compounds read low 0.901 | S. cerevisiae deletion strains, locus YMR001C, strain CDC5, active compounds read low 0.966 | S. cerevisiae deletion strains, locus YMR205C, strain PFK2 (second series), active compounds read low 0.941 | S. cerevisiae deletion strains, locus YMR277W, strain FCP1, active compounds read low 0.956 | S. cerevisiae deletion strains, locus YNL006W, strain LST8, active compounds read low 0.966 | S. cerevisiae deletion strains, locus YNL020C, strain ARK1, active compounds read low 0.947 | S. cerevisiae deletion strains, locus YNL161W, strain CBK1, active compounds read low 0.944 | S. cerevisiae deletion strains, locus YNL183C, strain NPR1, active compounds read low 0.959 | S. cerevisiae deletion strains, locus YNL207W, strain RIO2, active compounds read low 0.964 | S. cerevisiae deletion strains, locus YNL222W, strain SSU72, active compounds read low 0.95 | S. cerevisiae deletion strains, locus YNL307C, strain MCK1 (second series), active compounds read low 0.93 | S. cerevisiae deletion strains, locus YOL078W, strain AVO1, active compounds read low 0.958 | S. cerevisiae deletion strains, locus YOL136C, strain PFK27, active compounds read low 0.92 | S. cerevisiae deletion strains, locus YOR061W, strain CKA2, active compounds read low 0.964 | S. cerevisiae deletion strains, locus YOR119C, strain RIO1, active compounds read low 1.01 | S. cerevisiae deletion strains, locus YOR231W, strain MKK1, active compounds read low 0.921 | S. cerevisiae deletion strains, locus YOR329C, strain SCD5, active compounds read low 0.962 | S. cerevisiae deletion strains, locus YPL031C, strain PHO85, active compounds read low 0.948 | S. cerevisiae deletion strains, locus YPL153C, strain RAD53, active compounds read low 0.928 | S. cerevisiae deletion strains, locus YPL204W, strain HRR25, active compounds read low 0.937 | S. cerevisiae deletion strains, locus YPL209C, strain IPL1, active compounds read low 0.949 | S. cerevisiae deletion strains, locus YPL256C, strain CLN2, active compounds read low 0.876 | S. cerevisiae deletion strains, locus YPR025C, strain CCL1, active compounds read low 0.959 | S. cerevisiae deletion strains, locus YPR106W, strain ISR1, active compounds read low 0.949 | S. cerevisiae deletion strains, locus YPR111W, strain DBF20, active compounds read low 0.945 | S. cerevisiae deletion strains, strain NNK1, active compounds read low 0.956 | S. cerevisiae deletion strains, strain TSCII, active compounds read low 0.957
active: S. cerevisiae deletion strains, locus YLR113W, strain HOG1, active compounds read low 0.857
